esBAF inh – blocks esBAF chromatin remodeling in mouse ES cells | reporter increase, % at 12.5 µM | Bmi1-luciferase knock-in reporter, 24 h; 100% = twice the neutral-well signal | 350,000 tested, 2% active; in the data active = activation above about 40%; inconclusive = no clear call, values can overlap the other calls;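 also: a rise in the Bmi1 reporter signal indicates esBAF inhibition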
Wnt bcat act – Wnt/beta-catenin pathway activation; Wnt/beta-catenin reporter cell assay, activator, plate reader; activation, % at 9.35 µM; 300,000 tested, 1.2% active; AID 743398; in the data active = activation above about 30%, passing the limit was not always enough; inconclusive = no clear call, values can overlap the other calls
FXN GAA850 act – increases GAA850 frataxin promoter reporter activity; HEK293 lucGAA850 FXN promoter luciferase reporter, 24 h; percent of 10 µM SAHA response; activation, % at 6 µM; 360,000 tested, 0.56% active; AID 540364;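 active = activation above the average of all compounds screened plus 3 SD, cutoff fixed separately per campaign, cut at about 7.5% in these data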
MITF act – MITF TRPM1 promoter activation in melanoma cells; SK-MEL-5 TRPM1-promoter luciferase, 24 h; % of positive control, neutral wells = 0; activation, % at 12.5 µM; 300,000 tested, 0.75% active; AID 588334;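 active = mean activation of at least 80% with every replicate also reaching 80%; inconclusive = mean reaches 80% but some replicate falls short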
AHR act – activators of human aryl hydrocarbon receptor | AHR-responsive luciferase reporter cells, luminescence | 320,000 tested, 2.5% active | P35869 | activation, % at 5 µM; in the data active = activation above about 47%
Target sequence (P35869 whole entry, looked up): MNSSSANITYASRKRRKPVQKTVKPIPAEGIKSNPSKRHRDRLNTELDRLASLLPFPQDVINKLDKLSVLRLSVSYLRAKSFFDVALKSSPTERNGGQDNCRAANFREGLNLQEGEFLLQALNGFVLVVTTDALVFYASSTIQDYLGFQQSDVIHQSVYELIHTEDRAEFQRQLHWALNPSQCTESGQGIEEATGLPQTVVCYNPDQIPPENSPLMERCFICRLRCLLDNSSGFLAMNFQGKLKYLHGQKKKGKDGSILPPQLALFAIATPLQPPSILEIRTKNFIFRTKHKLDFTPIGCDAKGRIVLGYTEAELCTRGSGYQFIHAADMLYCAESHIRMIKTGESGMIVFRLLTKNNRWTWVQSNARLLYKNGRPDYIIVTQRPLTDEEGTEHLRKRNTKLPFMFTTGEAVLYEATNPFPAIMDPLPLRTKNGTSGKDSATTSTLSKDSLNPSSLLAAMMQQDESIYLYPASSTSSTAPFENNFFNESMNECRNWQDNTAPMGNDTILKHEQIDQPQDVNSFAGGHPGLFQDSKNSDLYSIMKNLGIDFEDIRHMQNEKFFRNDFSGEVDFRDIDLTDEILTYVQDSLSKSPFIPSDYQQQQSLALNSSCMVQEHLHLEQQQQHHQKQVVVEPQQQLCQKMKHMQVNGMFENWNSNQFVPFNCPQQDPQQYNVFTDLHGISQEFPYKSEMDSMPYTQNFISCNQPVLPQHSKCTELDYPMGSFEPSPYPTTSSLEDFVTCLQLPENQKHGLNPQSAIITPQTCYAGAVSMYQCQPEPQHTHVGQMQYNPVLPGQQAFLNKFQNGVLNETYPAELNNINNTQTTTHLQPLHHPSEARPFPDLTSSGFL
Of the large screens only hits and unclear results are named; the others gave an inactive call. Only some compounds are listed: those with a hit (about 4.2% of all), similar ones and a draw of the others.

Cc1ccc(C(=O)Nc2sc(C(=O)N(C)C)c(C)c2C#N)cc1	none (no result: esBAF inh)
O=C1c2ccc(Oc3cccc([N+](=O)[O-])c3)cc2C(=O)N1c1ccccn1	none (no result: esBAF inh)
CCCCCCC(=O)Nc1nc(C)c(-c2csc(Nc3cc(OC)ccc3OC)n2)s1	AHR act 67
CC(=O)n1nc(-c2ccc(C)cc2)nc1NCc1ccco1	MITF act 105 (no result: esBAF inh, AHR act)
O=C(CSc1cccs1)Nc1cccc2ccccc12	esBAF inh 72
CN(C)c1cccc(C(=O)NCC(c2ccco2)N(C)C)c1 (stereo not drawn)	esBAF inh 40
Cc1ccccc1CC1(C)C(=O)Nc2ccc(S(=O)(=O)NC3CCCCC3)cc21 (stereo not drawn)	none (no result: MITF act, AHR act)
COc1ccc(NC(=O)Nc2ccc3c(c2)[C@@H]2C[C@@H](CC(=O)NC4CCCC4)O[C@@H](CO)[C@@H]2O3)cc1	none (no result: Wnt bcat act, FXN GAA850 act, MITF act, AHR act)
C[C@@H]1CN([C@H](C)CO)C(=O)c2cc(NS(=O)(=O)c3cn(C)cn3)ccc2O[C@@H](C)CCCCO[C@H]1CN(C)C(=O)Nc1ccc(F)cc1	none (no result: Wnt bcat act, FXN GAA850 act, MITF act, AHR act)
CCCC(=O)Nc1nc2ccc(OCC)cc2s1	Wnt bcat act 41, MITF act 96
Cn1c(NC(=O)c2cccnc2)nc2ccccc21	AHR act 78 (no result: Wnt bcat act)
C[C@H](CO)N1C[C@H](C)[C@@H](CN(C)C(=O)C2CCOCC2)Oc2ncc(C3=CCCCC3)cc2C1=O	none (no result: Wnt bcat act, FXN GAA850 act, MITF act, AHR act)
COC(=O)c1[nH]c2ccc(C)cc2c1NC(=O)C1=COCCO1	AHR act 68
O=C(NCC[C@H]1CC[C@@H](NS(=O)(=O)c2ccc(F)cc2)[C@@H](CO)O1)Nc1ccc(F)cc1	none (no result: Wnt bcat act, FXN GAA850 act, MITF act, AHR act)
O=C(Cn1nnc(-c2ccccc2NC(=O)c2ccccc2F)n1)NCc1ccco1	none
Nc1cc2c(cc1Cl)-c1ccc(Cl)cc1C2	esBAF inh 59 (no result: MITF act, AHR act)
Cc1cccc(NC(=O)c2n[nH]c([N+](=O)[O-])c2Br)c1C	Wnt bcat act 45
CN(C)c1ccnc(Oc2ccc(C(C)(C)C)cc2)c1C#N	esBAF inh 52 (no result: Wnt bcat act)
Cc1ccc(NC(=O)C2C3/C=C\CCCCC32)cc1 (stereo not drawn)	MITF act 94 (no result: esBAF inh)
CN(C)c1nc(Nc2ccc(Cl)cc2)nc(OCC#N)n1	AHR act 49 (no result: Wnt bcat act)
O=C1c2ccccc2-c2nc3ccccc3cc21	Wnt bcat act 59
C[C@H]1CN([C@@H](C)CO)C(=O)c2cc(NS(=O)(=O)c3cn(C)cn3)ccc2O[C@H]1CN(C)S(C)(=O)=O	none (no result: Wnt bcat act, FXN GAA850 act, MITF act, AHR act)
Cc1noc(C)c1NC(=O)N[C@H]1CC[C@H](CCNC(=O)C2CCOCC2)O[C@@H]1CO	none (no result: Wnt bcat act, FXN GAA850 act, MITF act, AHR act)
COc1cccc(C2Cc3ccccc3C(=O)O2)c1 (stereo not drawn)	none (no result: esBAF inh, Wnt bcat act)
C=CCNC(=O)c1ccc2c3n(nc2c1)-c1ccccc1CO3	none
CCn1ncc(Br)c1C(=O)Nc1cc(C)on1	none (no result: AHR act)
CC(O)C(NS(=O)(=O)c1ccc(Cl)cc1)C(=O)OCCOc1ccc(F)cc1 (stereo not drawn)	Wnt bcat act 45 (no result: MITF act, AHR act)
CN1C(=O)NC(c2ccccc2)(C(F)(F)F)S/C1=C(/C#N)c1nnc(N2CCOCC2)n1-c1ccccc1 (stereo not drawn)	Wnt bcat act 67.3 (no result: esBAF inh)
COCCC(=O)Nc1ccc2c(c1)CN(C(=O)CSC)CC2	none
CCN1CCN(CCCNC(=O)C2CCN(c3nnc(-n4c(C)ccc4C)s3)CC2)CC1	AHR act 51.4
CC(C)NC(=O)N(C)C[C@@H]1Oc2cc(C#Cc3cccc(F)c3)ccc2S(=O)(=O)N([C@H](C)CO)C[C@H]1C	none (no result: Wnt bcat act, FXN GAA850 act, MITF act, AHR act)
O=C(NCCc1ccccc1)C1=COCCO1	esBAF inh 48
COc1ccc(C(=O)Nc2ccc(C)cn2)c(OC)c1	AHR act 49 (no result: Wnt bcat act)
O=C(C[C@H]1C[C@H]2c3cc(NC(=O)Cc4ccncc4)ccc3O[C@H]2[C@H](CO)O1)NCc1ccccn1	none (no result: Wnt bcat act, FXN GAA850 act, MITF act, AHR act)
Cc1ccc(C(=O)Nc2nnc(NC(=S)Nc3ccccc3)s2)cc1	esBAF inh 56.4
CCOc1cc(-c2noc(N)c2C(=O)OC)cc(OCC)c1OCC	none (no result: Wnt bcat act)
C[C@@H]1CN([C@@H](C)CO)C(=O)c2cc(NC(=O)C3CC3)ccc2O[C@@H]1CN(C)S(=O)(=O)c1ccc(F)cc1	none (no result: Wnt bcat act, FXN GAA850 act, MITF act, AHR act)
COc1ccc(Nc2nc(C)cc(C)c2C#N)cc1	AHR act 65
C/C=C/c1ccc([C@H]2[C@@H](CNC(=O)CC3CC3)N(C(C)=O)[C@H]2CO)cc1	none (no result: Wnt bcat act, FXN GAA850 act, MITF act, AHR act)
COc1ccc(-c2cn(CC[C@@H]3CC[C@H](NC(=O)NC(C)C)[C@H](CO)O3)nn2)cc1	none (no result: Wnt bcat act, FXN GAA850 act, MITF act, AHR act)
Cc1nc(N)sc1-c1csc(Nc2ccc(Cl)cn2)n1	AHR act 76.2
Cc1nn(-c2nc3ccccc3s2)c(N)c1-c1ccc(Cl)cc1	Wnt bcat act 40.6, AHR act 76.8 (no result: esBAF inh)
Cc1c(C(=O)Nc2ccc3c(c2)CCC3)cccc1[N+](=O)[O-]	esBAF inh 82.1, MITF act 92.3
COc1ccc(O)c(C(=O)c2cnn(C(=O)c3cccc(N(C)C)c3)c2)c1	none (no result: esBAF inh)
CN(C)c1ccc2c(c1)[C@H]1C[C@H](CC(=O)NCc3ccc(Cl)cc3)O[C@@H](CO)[C@H]1O2	none (no result: Wnt bcat act, FXN GAA850 act, MITF act, AHR act)
O=C(COc1ccccc1)NNc1nc2ccccc2s1	AHR act 50.0
Cc1nnc(NC(=O)c2ccc3ccccc3n2)s1	esBAF inh 43
C[C@H](CO)N1C[C@H](C)[C@H](CN(C)S(=O)(=O)c2ccccc2)Oc2c(cccc2N(C)C)C1=O	none (no result: Wnt bcat act, FXN GAA850 act, MITF act, AHR act)
Cc1ccc(-c2csc(N)n2)cc1	esBAF inh 43 (no result: AHR act)
O=C(OCc1ccccc1)N1CCC2CC1c1ccc(N3CCOCC3)cc12 (stereo not drawn)	esBAF inh 47 (no result: MITF act, AHR act)
O=C(Nc1cc(F)cc(F)c1)c1ccc(NCCc2ccccc2)c([N+](=O)[O-])c1	AHR act 56.9 (no result: esBAF inh, Wnt bcat act)
COc1ccc(S(=O)(=O)Nc2ccc3c(c2)C(=O)N([C@H](C)CO)C[C@H](C)[C@H](CN(C)Cc2ccccc2)O3)cc1	none (no result: Wnt bcat act, FXN GAA850 act, MITF act, AHR act)
O=C(c1cc(-c2cccc(Cl)c2)on1)N1CCCC1	Wnt bcat act 40
C[C@H]1CN([C@@H](C)CO)C(=O)c2cccc(NS(=O)(=O)c3ccc(Cl)cc3)c2O[C@@H]1CN(C)C(=O)Nc1ccc2c(c1)OCO2	none (no result: Wnt bcat act, FXN GAA850 act, MITF act, AHR act)
CCCCNc1c(-c2cccc(-c3cc(C(C)=O)cs3)c2)nc2cc(C)ccn12	AHR act 55
COC(=O)c1sccc1-c1ccc(C(=O)Nc2cccnc2)o1	MITF act 97
O=C(CCC(=O)OCC(=O)c1cccc([N+](=O)[O-])c1)Nc1cccc(Cl)c1Cl	Wnt bcat act 40 (no result: esBAF inh)
COc1ccc(CN(C)C[C@H]2OCCCC[C@@H](C)Oc3ccc(N(C)C)cc3C(=O)N([C@H](C)CO)C[C@@H]2C)cc1	none (no result: Wnt bcat act, FXN GAA850 act, MITF act, AHR act)
O=C(NCC[C@@H]1CC[C@H](NS(=O)(=O)c2cccc(F)c2)[C@H](CO)O1)C1CCC1	none (no result: Wnt bcat act, FXN GAA850 act, MITF act, AHR act)
Cc1nc(OCC(C)C)c2sc3nc4c(cc3c2n1)COC(C)(C)C4	Wnt bcat act 52 (no result: esBAF inh, MITF act)
CCCN1C[C@@H](C)[C@H](OC)CN(C)C(=O)c2cc(NC(=O)Nc3c(C)noc3C)ccc2OC[C@H]1C	none (no result: Wnt bcat act, FXN GAA850 act, MITF act, AHR act)
COc1ccccc1NC(=O)N[C@H]1CC[C@H](CC(=O)NCc2ccc(Cl)c(Cl)c2)O[C@H]1CO	none (no result: Wnt bcat act, FXN GAA850 act, MITF act, AHR act)
COc1ccccc1C(=O)Nc1ccc2c(c1)C(=O)N(C)C[C@@H](OC)[C@H](C)CN(C)[C@@H](C)CO2	none (no result: Wnt bcat act, FXN GAA850 act, MITF act, AHR act)
O=C(c1ccccn1)c1ccc2ccccc2n1	Wnt bcat act 44 (no result: esBAF inh, MITF act)
